Test results taken from PubChem BioAssay (NCI).
Where “and” joins values, the source holds several entries; their conditions need not be identical. Equal entries are not always repeated. This is part of a sample that, as a whole, favours compounds with a hit. Of some 83,000 tested, about 20% had one in any assay.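 Testing used 96-well plates and a 48-hour single-concentration exposure. Example: -40 means 40% of the starting cells died.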 A number with no mark means an inactive call. Calls of active or inactive are those of the source. How the source made its calls: active means growth percent below 10; inactive means the rest.

Tests used:
Assay in all cases: NCI-60 one-dose screen, 48 h (100 = growth as untreated, 0 = no growth, -100 = all killed)
Settings in all cases: 10 µM unless noted
SR leukemia = test system: SR leukemia
RPMI-8226 leukemia = test system: RPMI-8226 leukemia
OVCAR-8 ovarian = test system: OVCAR-8 ovarian
OVCAR-5 ovarian = test system: OVCAR-5 ovarian
OVCAR-4 ovarian = test system: OVCAR-4 ovarian
SK-OV-3 ovarian = test system: SK-OV-3 ovarian
IGROV1 ovarian = test system: IGROV1 ovarian
OVCAR-3 ovarian = test system: OVCAR-3 ovarian
HS 578T breast = test system: HS 578T breast
NCI/ADR-RES ovarian = test system: NCI/ADR-RES ovarian

SMILES | growth (SR leukemia) | growth (RPMI-8226 leukemia) | growth (OVCAR-8 ovarian) | growth (OVCAR-5 ovarian) | growth (OVCAR-4 ovarian) | growth (SK-OV-3 ovarian) | growth (IGROV1 ovarian) | growth (OVCAR-3 ovarian) | growth (HS 578T breast) | growth (NCI/ADR-RES ovarian)
Cc1nn(-c2nc(-c3cc4ccccc4oc3=O)cs2)c(C)c1N=Nc1ccccc1 | 90.4% | 101% | 106% | 106% | 102% | 110% | 105% | 101% | 108% | 104%
COc1cc(/C=C2/C=C(c3ccc(C(C)(C)C)cc3)N(CCc3ccc(S(N)(=O)=O)cc3)C2=O)cc(OC)c1OC | 18.4% | -5.19% (active) | 57.4% | 91.4% | 54.7% | 79.9% | 70.5% | 48.8% | 69.6% | 71.8%
CNC(=O)c1cc(Oc2ccc3nc(NC(=O)Nc4ccc(C(F)(F)F)cc4)sc3c2)ccn1 | 70.6% | 70.4% | 48.5% | 93.9% | 37.7% | 105% | 70.9% | 24% | 30% | 58.4%
CCN(CC)CC(=O)Nc1ccc2ncnc(Nc3ccc(Oc4cccc(F)c4)c(Cl)c3)c2c1 | 2.54% (active) | 27.6% | 76.1% | 80.8% | 52.6% | 22.4% | 18% | 52.7% | 79.5% | 69.6%
COc1ccc(-c2ccc(-c3ccc(C(=N)N)cn3)s2)cc1Cl | 0.301% (active) | -41.6% (active) | -50.5% (active) | -95.5% (active) | -82.8% (active) | 100% | -83% (active) | -38.1% (active) | -68.5% (active) | 0.998% (active)
COc1cc(/C=C2\C(=O)N(CCCCn3c4ccccc4c(=O)c4ccccc43)c3ccccc32)cc(OC)c1O | 14.7% | 35.2% | 50.1% | 91% | 56.1% | 97.1% | 52.3% | 31.6% | 68.8% | 48.6%
C[N+]1=C(/C=C\C=C\c2ccccc2)C(C)(C)c2ccccc21 | -14.3% (active) | -25.5% (active) | 12.2% | 45.1% | 39.9% | 92.8% | 19.9% | -4.63% (active) | 25% | 75.3%
COc1ccc(Nc2ncnc3ccc(-c4cncc(NS(C)(=O)=O)c4)cc23)cc1Cl | 11.2% | 24.9% | 46.2% | 45.1% | 57.5% | 21.6% | 3.39% (active) | 15.2% | -3.14% (active) | 86%
CC1=C2[C@@H](CC1)[C@]1(C)O[C@@](C3CC3)(C[C@H]1OC(=O)CO)[C@H]2OC(=O)/C=C/c1ccccc1 | 80.4% | 84.3% | 8.13% (active) | 96% | 110% | 99.3% | 100% | 95.2% | -14.6% (active) | 2.55% (active)
CC(C)=CCc1cc(O)c(O)c2oc3cc(O)cc(O)c3c(=O)c12 | 25.9% | 48.2% | 51.1% | 75% | 62.5% | 65.7% | 55% | 67.4% | 92.2% | 28.2%
O=C(/C=C/c1ccc(F)cc1)Nc1ncc(Cc2ccc(F)cc2)s1 | 25.2% | 44.9% | 51.9% | 62.8% | 64.3% | 41.4% | 46.8% | 12.4% | 23% | 35.5%
Clc1ccc(/C=N\N2CCCCCC2)cc1 | 93.8% and 79.5% | 107% | 116% and 98.7% | 87.8% and 95% | 91.9% | 110% and 109% | 103% | 101% and 116% | 109% and 139% | 104%
COc1ccc(C/C(C)=C(/c2ccc(OCCN3CCCCCC3)cc2)c2ccc(OC(=O)c3ccccc3)cc2)cc1 | 71.3% | 112% | 107% | 98.2% | 116% | 93.7% | 106% | 117% | 98.5% | 111%
CC1(C)C(N)=Nc2cc(OCCCCN3Cc4ccccc4C3)c(OCC3CC3)cc21 | 93.4% | 100% | 76.2% | 80.3% | 82.6% | 89% | 79.4% | 78% | 88.3% | 92.6%
COc1ccc(/C=C2\COc3ccc(O)c(O)c3C2=O)c(OC)c1OC | 9.47% (active) | -23.6% (active) | 8.41% (active) | 36.2% | 27.8% | 67% | 16.9% | 9.03% (active) | 27.9% | 27%
O=C1C(Nc2ccc(Cl)cc2)=C(I)C(=O)c2ncccc21 | 4.45% (active) | -2.24% (active) | -65.1% (active) | 60.4% | -91.4% (active) | 83.3% | -76.2% (active) | -88.3% (active) | 39.9% | -0.0242% (active)
O=C1/C(=C/c2ccc(F)c(F)c2)CN(C(=O)C(Cl)Cl)C/C1=C\c1ccc(F)c(F)c1 | -21.2% (active) | -31.4% (active) | -95.4% (active) | -72.6% (active) | -67.1% (active) | -35% (active) | -84.5% (active) | -97% (active) | -38.5% (active) | -18% (active)
Cc1nnc(NS(=O)(=O)c2ccc(N=Nc3ccc(N)nc3N)cc2)s1 | 94.2% and 94.5% | 105% | 107% and 116% | 98.7% and 99.3% | 110% and 105% | 111% | 123% and 108% | 124% and 105% | 121% and 105% | 102% and 106%
Fc1ccccc1-c1cnn2cc(-c3ccccc3)cnc12 | 81.8% | 98% | 94.1% | 109% | 98.5% | 98% | 88% | 109% | 93% | 95%
CCC(=O)Oc1cc(Cl)c(Cl)cc1Cl | 101% | 102% | 96.9% | 90.2% | 101% | 107% | 108% | 113% | 97.4% | 108%
COC(=O)c1c2c(c(C)[n+]([O-])c1C)C(=O)C(NCCN1CCOCC1)=CC2=O | 66.9% | 91.9% | 61.7% | 89.1% | 35.4% | 103% | 63.4% | 5.12% (active) | 101% | 91.7%
O=C1C=C(Nc2ccccc2)c2ncccc2C1=O | -28.2% (active) | -40.7% (active) | -92.7% (active) | -90.3% (active) | -95.2% (active) | -91.1% (active) | -66.7% (active) | -74.6% (active) | -8.31% (active) | -24.8% (active)
CCCO/N=C/c1ccccn1 | 93.4% | 101% | 103% and 107% | 106% and 100% | 97.4% | 101% and 89.7% | 107% and 101% | 105% and 113% | 102% and 104% | 101% and 99.5%
O=C(Cc1ccc(F)cc1)c1ccccc1 | 100% | 95.9% | 104% | 122% | 109% | 108% | 107% | 129% | 94% | 108%
